Reference: PubChem BioAssay (NCI)
About 83,000 compounds went through this panel and 20% of them were active in at least one assay; those are over-represented in the sample as a whole.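 Interpretation: 100, growth as untreated; towards 0, rising growth inhibition; 0, no net growth; 0 to -100, cell death. Compounds scoring below 10 were considered active.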 Unmarked numbers belong to inactive results. The source made the active and inactive calls.

Assays:
Assay in all cases: NCI-60 one-dose screen, 48 h (100 = growth as untreated, 0 = no growth, -100 = all killed)
Details in all cases: 10 µM unless noted
BT-549 breast = test system: BT-549 breast
MDA-MB-435 melanoma = test system: MDA-MB-435 melanoma
SW-620 colon = test system: SW-620 colon
MCF7 breast = test system: MCF7 breast
HCT-116 colon = test system: HCT-116 colon
HCC-2998 colon = test system: HCC-2998 colon
KM12 colon = test system: KM12 colon

Compound | growth (BT-549 breast) | growth (MDA-MB-435 melanoma) | growth (SW-620 colon) | growth (MCF7 breast) | growth (HCT-116 colon) | growth (HCC-2998 colon) | growth (KM12 colon)
CCCC(=O)NC(c1ccc2c(c1)OC(F)(F)O2)c1cc(C)c2cccnc2c1O (configuration not stated) | 37.9% | 22.9% | 30.3% | 24.1% | 26.2% | 53.3% | 21.4%
CN1CCN(Cc2ccc(NC(=O)c3cncc(C#Cc4cnc5ccc(N6CCSCC6)nn45)c3)cc2C(F)(F)F)CC1 | 40.5% | -73.4% (active) | -3.56% (active) | -59.7% (active) | -51.8% (active) | -51.2% (active) | -22.5% (active)
N#Cc1c(-c2ccc(Cl)cc2)nc(SCc2ccc([N+](=O)[O-])cc2)nc1N1CCNCC1 | 89.6% | -63.3% (active) | -52.8% (active) | -43.9% (active) | -91.5% (active) | -40.1% (active) | -47.2% (active)
O=C1c2c(c3c4cccnc4[nH]c3c3ccc4ccccc4c23)C(=O)N1CCO | 86.8% | 85.1% | 57.6% | 30.2% | 60.2% | 101% | –
O=C(Oc1ccc2ccc(=O)oc2c1)c1ccc(Cl)cc1 | 101% | 109% | 102% | 94% | 98.5% | 102% | 108%
O=C(N/N=C/c1ccc[nH]1)c1[nH]c2ccc(Br)cc2c1-c1ccccc1 | -12.5% (active) | 2.21% (active) | 22.8% | 3.98% (active) | 0.0164% (active) | 17.2% | 10.4%
COc1cc(/C=C/C(=O)c2ccc(C)cc2)ccc1Oc1nc(NCCO)nc(N2CCOCC2)n1 | -58.8% (active) | 33.1% | 3.05% (active) | 9.07% (active) | -77.2% (active) | 93.8% | 20.2%
Cn1c(SCC(=O)Nc2ccc(-c3nc4ccc([N+](=O)[O-])cc4[nH]3)cc2)nc2ccccc2c1=O | 27.8% | 93.4% | 87.3% | 45.3% | 70.9% | 84.6% | 65.5%
O=C1Nc2ccc(Cl)cc2/C1=C/c1ccc(OCC(=O)c2ccc(Br)cc2)cc1 | 118% | 99.1% | 89.9% | 80.1% | 95.5% | 99.5% | 59.1%
N#Cc1c(-c2ccc(Cl)cc2)nc(SCc2ccc(F)cc2)nc1N1CCNCC1 | 101% | 69.3% | -80.2% (active) | -19.3% (active) | -93.8% (active) | -31.8% (active) | 33.6%
CCCC(=O)NC(c1cccnc1)c1cc(C)c2cccnc2c1O (configuration not stated) | 69.5% | 59.7% | 33.4% | 10.6% | 8.73% (active) | 64.1% | 38.4%
COc1cc(-c2nc3ccc(-c4nnc(SCC(=O)Nc5ccc(C(=O)/C=C/c6ccc(Cl)cc6)cc5)o4)cc3[nH]2)cc(OC)c1OC | 84.4% | 99% | 100% | 59.1% | 81.5% | 120% | 90.9%
COC1CCN(Cc2ccc3c(NNC(=O)c4cnccn4)nc4cc(F)ccc4n23)C1 (configuration not stated) | 51.7% | 37.2% | 24% | 14% | 4.53% (active) | 59.9% | 22.6%
N#Cc1nc(-c2ccccc2)oc1S(=O)(=O)N1CCN(CCc2ccccn2)CC1 | 107% | 22.9% | -24.2% (active) | 28% | 11.9% | 114% | 84.1%
C#C[C@]1(O)CC[C@H]2[C@@H]3CC=C4c5sc(Nc6ccc(Cl)cn6)nc5CC[C@]4(C)[C@H]3CC[C@@]21C | 32.9% | 41.4% | 29.5% | 17.6% | 34.5% | 80% | 38.9%
[Cl][Ru].c1ccc(-c2cc(-c3ccccn3)nc(-c3ccccn3)c2)cc1.c1ccc(-c2ccnc3c2ccc2c(-c4ccccc4)ccnc23)cc1 | -94.6% (active) | -62.2% (active) | -56.7% (active) | -28.2% (active) | -79% (active) | -72.9% (active) | -70.8% (active)
COc1cc(/C=C/C(=O)c2cc(OC)c(OC)c(OC)c2)ccc1OCc1ccc(F)cc1 | 8.09% (active) | 52.9% | 16.9% | 10.8% | 5.57% (active) | 40.2% | 19%

Compound | growth (BT-549 breast) | growth (MDA-MB-435 melanoma) | growth (SW-620 colon) | growth (MCF7 breast) | growth (HCT-116 colon) | growth (HCC-2998 colon) | growth (KM12 colon)
COc1cc(-c2nc3ccc(-c4nnc(SCC(=O)Nc5ccc(C(C)=O)cc5)o4)cc3[nH]2)cc(OC)c1OC | 108% | 108% | 101% | 92.6% | 106% | 112% | 101%
COc1ccc(/C=N/Nc2ccnc3cc(Cl)ccc23)cc1Cl | -79.8% (active) | -84.1% (active) | -89% (active) | -12.2% (active) | -89.4% (active) | -39.9% (active) | -88.6% (active)
Cc1c(NC(=O)CSc2nc3sc4c(c3c(=O)n2-c2ccc(Cl)cc2)CCCC4)c(=O)n(-c2ccccc2)n1C | 93.2% | 88.3% | 90.6% | 77.3% | 107% | 110% | 98.7%
Cc1nc2cnc(N)c(C#Cc3cncc(C(=O)Nc4ccc(Cl)c(C(F)(F)F)c4)c3)c2nc1C | 86.7% | 41% | -18.9% (active) | -67.5% (active) | 15.4% | 60.4% | 3.01% (active)
C#Cc1nc(C2=C(C)C(OC(=O)CCC(=O)O)CC2)cs1 (configuration not stated) | 102% | 106% | 113% | 87.6% | 114% | 109% | 79.2%
C#Cc1nc(C2=C(C)C(=N\O)/C(=N/O)C2)cs1 | 105% | 93.7% | 109% | 72.5% | 87.3% | 113% | 67.1%
O=C(N/N=C/c1ccc([N+](=O)[O-])o1)c1[nH]c2ccc(Br)cc2c1-c1ccccc1 | -32.1% (active) | -40.8% (active) | 10.5% | 7.95% (active) | -8.73% (active) | 2.07% (active) | 15.3%
Nc1ncc(-c2ccc3ncnc(N4CCc5cc(F)c(Cl)cc54)c3c2)cc1CO | -31.1% (active) | -34.4% (active) | 11.1% | 4.61% (active) | 6.3% (active) | 8.47% (active) | 0.831% (active)
CC(=O)Oc1ccccc1C(=O)Nc1cc(C(C)C)ccc1C | 37.5% | 11.1% | 23.8% | 9.56% (active) | 11.3% | 20.5% | 11.1%
Cn1ccnc1C(=O)/C=C/c1ccc(NC(=O)Nc2ccc(F)cc2)cc1 | 30.1% | 35.4% | 42.1% | 10.3% | 17.1% | 29.8% | 36.5%
NS(=O)(=O)c1ccc(Nc2nc(Nc3ccccc3)nc(-n3nc(-c4ccccc4)cc3-c3ccccc3)n2)cc1 | 52.7% | 26.9% | 38.2% | 6.85% (active) | 10.5% | 43.1% | 9.22% (active)
C#Cc1nc(C2=C(C)/C(=N/OCc3ccccc3)CC2)cs1 | 58.1% | 80.1% | 85.6% | 49.5% | 40.6% | 99.8% | 19.6%
O=C1Nc2cc(Cl)ccc2/C1=C\c1ccc(OCc2ccc([N+](=O)[O-])cc2)cc1 | 77.5% | 80.2% | 76.8% | 61.3% | 68.2% | 82.8% | 64.6%
OC1CCN(CCCOc2c3ccc(Cl)cc3nc3c2oc2ccccc23)CC1 | -2.71% (active) | -76.3% (active) | -19.8% (active) | -32.1% (active) | -34.9% (active) | -68% (active) | -16.1% (active)
COc1cccc(COc2ccc(/C=C3/C(=O)Nc4cc(Cl)ccc43)cc2)c1 | 106% | 99.9% | 97.5% | 70.7% | 93.7% | 102% | 97.1%
COc1ccccc1/C=C/C=N/NC1=NC2C(S1)N(C)C(=O)N2C (configuration not stated) | 67.8% | -57.1% (active) | 20.9% | 19.9% | 35.9% | 68.3% | 18.2%
CC(=NNc1ncnc2ccccc12)c1ccc(S(C)(=O)=O)cc1 | 105% | 106% | 104% | 87.5% | 100% | 111% | 102%
